The list is not random: actives were taken first. Their share in the collection is about 9%.
ALDH1A1 inh = inhibitors of human aldehyde dehydrogenase 1A1; Purified ALDH1A1, NADH fluorescence, propionaldehyde substrate; hit rate 7.3% among 220,000; Potency, µM (series often up to 75.3 µM), usual class: inhibitors; P00352
IMPase inh = IMPase inhibition in cells. P97697. CHO-M1 cells, IP1 accumulation, HTRF TR-FRET ratio. inhibition (IP1 accumulation), % at 46.1 µM. 120,000 tested, under 10 active; active means well fitted curve in the direction sought with a large enough effect in the signal ratio, not every such curve was filed as active; inconclusive means small, poorly fitted or top-dose-only effect, or a change in a side signal; inactive means no such curve, though single readings can be large or run the other way; the % refers to the signal ratio;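 further: cells stimulated with carbachol in lithium chloride buffer; higher means more IMPase inhibition seen as more IP1 and lower FRET ratio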
Target sequence (P97697 whole entry, looked up): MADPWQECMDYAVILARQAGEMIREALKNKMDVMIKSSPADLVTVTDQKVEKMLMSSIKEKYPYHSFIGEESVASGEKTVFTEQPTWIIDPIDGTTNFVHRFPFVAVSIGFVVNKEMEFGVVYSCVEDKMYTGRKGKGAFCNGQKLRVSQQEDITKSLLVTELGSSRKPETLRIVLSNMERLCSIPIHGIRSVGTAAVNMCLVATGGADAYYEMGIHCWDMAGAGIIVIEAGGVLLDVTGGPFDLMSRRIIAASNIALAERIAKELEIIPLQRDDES
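CHO-M1 cells (CHO stably expressing M1 receptor), compound up to 46 uM final, stimulated with carbachol (50 uM as added) in buffer with 50mM LiCl, pH 7.4, 30 min at 37C. Cytosolic IP1 read by TR-FRET; AC50 from Hill fits.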
HPGD inh = blocks human HPGD enzyme activity; P15428; purified HPGD, NADH fluorescence kinetic, PGE2 substrate; Potency, µM, usual class: inhibitors; hit rate 4.3% among 150,000
Target sequence (P15428 whole entry, looked up): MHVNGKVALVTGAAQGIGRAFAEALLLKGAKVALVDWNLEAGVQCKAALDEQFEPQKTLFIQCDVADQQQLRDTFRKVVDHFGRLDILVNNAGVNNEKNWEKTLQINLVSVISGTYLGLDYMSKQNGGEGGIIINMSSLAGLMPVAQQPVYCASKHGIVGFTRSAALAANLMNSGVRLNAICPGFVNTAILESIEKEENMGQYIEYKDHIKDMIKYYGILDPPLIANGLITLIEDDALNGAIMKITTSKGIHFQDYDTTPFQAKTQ
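NADH formation kinetics: reaction with 30 uM PGE2 and 1 mM NAD+ (final), 20 nM enzyme, Tris-HCl pH 8 with Tween 20, after 15 min compound preincubation at room temperature. Fluorescence change, last versus first of five reads.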
Of the large screens only hits and unclear results are named; the others gave an inactive call. Unless noted, the call rests on the fitted dose curve; in most records, active means well fitted inhibition curve with a large enough effect (not every such curve was filed as active); inconclusive means small, poorly fitted or top-dose-only effect, or another doubt; inactive means no such curve, though single readings can be large or run the other way.

COCC(=O)N1CCC2(CC1)CCN(C(=O)Nc1cccc(C#N)c1)CC2	none (no result: IMPase inh)
COc1ccc(CNC(=S)NCc2ccc(OC(C)C)cc2)cc1	ALDH1A1 inh 14µM (no result: IMPase inh)
O=C(Cc1ccc(Br)cc1)OCC(=O)N1CCc2ccccc2C1	none
C=CCN(CC=C)C(=S)NC(=O)Cc1cccc2ccccc12	ALDH1A1 inh 18.9µM (no result: IMPase inh, HPGD inh)
COc1ccc(-c2c3c(=O)n(C)c(=O)n(C)c3c3c(-c4ccccc4)nc4ccccc4n23)cc1	none (no result: ALDH1A1 inh, HPGD inh)
CCOC(=O)N1CCN(c2cc(C)c(C(C)=O)cc2F)CC1	ALDH1A1 inh inconclusive
CCOC(=O)N1CCN(c2cc(=O)n(Cc3ccc(F)cc3)c(=O)[nH]2)CC1	none
C=CCOc1cccc(NC(=O)c2ccccc2SC)c1	none (no result: IMPase inh, HPGD inh)
Cc1ccc(S(=O)(=O)Nc2nc(C)c(C(=O)Nc3ccccc3)s2)cc1	none (no result: IMPase inh)
CC(=O)c1cccc(NC(=O)COc2cc3oc(=O)c(CC(C)O)c(C)c3cc2Cl)c1 (stereo unspecified)	ALDH1A1 inh inconclusive, HPGD inh inconclusive
CNC(=O)/C(C#N)=C\c1ccc(CNS(=O)(=O)c2ccccc2)o1	none (no result: IMPase inh)
CCc1c(C)sc(NC(=O)c2cc(C)on2)c1C#N	ALDH1A1 inh inconclusive
COC(=O)c1c(N2C(=O)CC(Sc3ccccc3C(=O)O)C2=O)sc2c1CCCC2 (stereo unspecified)	ALDH1A1 inh 0.45µM (no result: IMPase inh, HPGD inh)
COC(=O)CN1C(=O)S/C(=C/c2ccc(N3CCCCC3)o2)C1=O	ALDH1A1 inh 0.28µM
CCn1c(C)nc2cc(C(=O)NNC(=O)c3ccc(Cl)nc3)ccc21	none (no result: IMPase inh, HPGD inh)
Cc1cccc2[nH]c3c(N4CC=C(c5ccc(F)cc5)CC4)ncnc3c12	none (no result: IMPase inh, HPGD inh)
COCCOC(=O)C1=C(C)NC(=S)NC1/C=C/c1ccccc1 (stereo unspecified)	ALDH1A1 inh 0.79µM (no result: IMPase inh)
C=CCn1c(SCC(=O)N2CCOCC2)nc2scc(-c3ccco3)c2c1=O	ALDH1A1 inh 18µM
CC(C)c1ccc(NC(=O)COc2nncc3ccccc23)cc1	ALDH1A1 inh inconclusive (no result: HPGD inh)
Nc1ccc(C(=O)OCC(=O)N2CCOCC2)cc1[N+](=O)[O-]	none
CCOC(=O)c1sc(NC(=O)C2CC=CCC2C(=O)O)nc1C (stereo unspecified)	ALDH1A1 inh 0.13µM
O=C(/C=C/c1ccc2c(c1)OCO2)Nc1c(C(=O)O)[nH]c2ccccc12	ALDH1A1 inh inconclusive, HPGD inh 16µM
COc1ccc(N=C2SC(CC(=O)Nc3ccccc3OC)C(=O)N2Cc2ccco2)cc1 (stereo unspecified)	HPGD inh inconclusive (no result: IMPase inh)
COc1ccccc1N1CCN(C(=O)c2sc3nc(-c4ccc(F)cc4)cn3c2C)CC1	none
Cc1cc(C)nc(SCc2nc(N)nc(-c3ccccc3O)n2)n1	none
COc1cc2c(cc1OC)C1C(=O)c3ccc4c(c3OC1CO2)C=CC(C)(C)O4 (stereo unspecified)	none (no result: IMPase inh)
CCn1c(-c2ccc(S(=O)(=O)N3CCOCC3)cc2)csc1=Nc1ccc(C)c(Cl)c1	none (no result: ALDH1A1 inh, HPGD inh)
COc1ccccc1CN1CCN(C(=O)c2ccncc2)CC1	ALDH1A1 inh inconclusive
COc1ccc(OCC(=O)Nc2ccc(Cl)c(-c3nc4ncccc4o3)c2)cc1	none (no result: ALDH1A1 inh, HPGD inh)
Oc1ccc(C=Nc2cccc3ncccc23)c(O)c1	none
CC(=O)Nc1cccc(-c2csc(Nc3ccc(C)cn3)n2)c1	none
CCCCn1nnnc1NCc1cccnc1	none
Cc1ccc(OCCn2cc(Br)c(=O)[nH]c2=O)cc1	ALDH1A1 inh 20µM
O=C(O)c1ccc(N2C(=O)C3C4c5ccccc5C(Br)(c5ccccc54)C3C2=O)cc1 (stereo unspecified)	none (no result: IMPase inh, HPGD inh)
Cc1ccc(C(=O)OC2OC(=O)C(Cl)=C2N2CCOCC2)cc1 (stereo unspecified)	none (no result: IMPase inh)
Cc1ccc(C(=O)N/C(=C\c2cccs2)C(=O)NCc2ccncc2)cc1	ALDH1A1 inh inconclusive
O=C(CSc1ncn(-c2ccccc2)n1)N1CCN(c2ccccc2)CC1	ALDH1A1 inh 14µM, HPGD inh 28µM
Cc1ccc(-c2nnn(CC(=O)N(Cc3cccs3)C(C(=O)NC(C)(C)C)c3ccco3)n2)o1 (stereo unspecified)	ALDH1A1 inh inconclusive
CCC(c1nnnn1Cc1ccco1)N(Cc1ccccc1OC)Cc1cc2cc(C)ccc2[nH]c1=O (stereo unspecified)	ALDH1A1 inh inconclusive
O=C(/C=C/c1cccc(Oc2ccccc2)c1)N1CCOCC1	none (no result: IMPase inh, HPGD inh)
Cc1cc(Cl)cc(Cl)c1CNc1c([N+](=O)[O-])c(=O)oc2ccccc12	ALDH1A1 inh 10µM, HPGD inh inconclusive (no result: IMPase inh)
Cc1nc(SC2CC(=O)N(c3ccccc3)C2=O)nc2c1CCCC2 (stereo unspecified)	none
S=c1[nH]nc(-c2ccccc2)n1/N=C/c1cccs1	ALDH1A1 inh 25.1µM, HPGD inh 17.8µM
O=C1OC(c2ccc(Cl)cc2)/C(=C(/O)c2ccccc2)C1=O (stereo unspecified)	ALDH1A1 inh 7.94µM
Oc1ccc(/C=N/Nc2nc(N3CCCC3)nc(N3CCCC3)n2)cc1O	ALDH1A1 inh 12.6µM (no result: IMPase inh, HPGD inh)
CC(=O)Nc1cccc(C(=O)N/N=C/c2cccnc2)c1	none (no result: IMPase inh, HPGD inh)
NC(=O)c1ccccc1NC(=O)CCc1ccccc1	none
COc1ccc(CNC(=O)C(c2ccncc2)N(C(=O)Cc2cccs2)c2ccccc2C)cc1 (stereo unspecified)	ALDH1A1 inh inconclusive
CN(CC(=O)Nc1ccc(N2CCOCC2)cc1)Cc1c(O)ccc2ccccc12	ALDH1A1 inh 3.5µM (no result: IMPase inh, HPGD inh)
C=C1C(=O)C=C2CN(C(=O)c3ccccc3)[C@@](Cc3ccc(F)cc3)(C(=O)OC)[C@@H]12	HPGD inh 16µM (no result: IMPase inh)
CSc1ccccc1NS(=O)(=O)c1ccccc1	ALDH1A1 inh 8.91µM
O=C(Nc1ccc(Oc2ccccc2)cc1)C1CCN(S(=O)(=O)c2ccccc2)CC1	none (no result: ALDH1A1 inh, HPGD inh)
CCn1nnnc1SCC(=O)N1CCCc2ccccc21	ALDH1A1 inh 3.5µM
COc1ccc(N(C(=O)CNC(=O)c2cccs2)C(C(=O)NC2CCCC2)c2cccnc2)cc1 (stereo unspecified)	none (no result: IMPase inh, HPGD inh)
COc1cc(C=Nc2cccc([N+](=O)[O-])c2C)ccc1OC(C)=O	ALDH1A1 inh inconclusive (no result: IMPase inh)
Cc1ccc(S(=O)(=O)N2CCN(C(=O)CSc3ncc(C(F)(F)F)cc3Cl)CC2)cc1	ALDH1A1 inh 2.82µM
Cc1nn(-c2ccccc2)c(Cl)c1C(=O)NCC(C)C	HPGD inh 10µM
COCCNCC(=O)NC12CC3CC(CC(C3)C1)C2	none
COc1cccc(Cn2c(=O)c(-c3ccc(F)c(F)c3)nc3cncnc32)c1	none (no result: IMPase inh)
Nc1nn(-c2ccccc2)c(N)c1N=Nc1ccccc1	none (no result: IMPase inh)
CC(C)Oc1ccc(OCCCN2CCCCCC2)cc1	none
OCCC#Cc1ccc(CN2CCN(C3CCCCC3)C(CCO)C2)cc1 (stereo unspecified)	none (no result: IMPase inh, HPGD inh)
COc1ccccc1C1CC(=O)Oc2cc(O)ccc21 (stereo unspecified)	ALDH1A1 inh inconclusive (no result: IMPase inh)
CCc1nccn1S(=O)(=O)c1cc(OC)c(Cl)cc1OC	none (no result: IMPase inh)
CCOC(=O)c1ccc(NC2=CC(=O)C(=O)c3ccccc32)cc1	HPGD inh 4.47µM
COc1ccc(-c2csc(Nc3ccc(C)cn3)n2)cc1	ALDH1A1 inh 23.8µM (no result: IMPase inh, HPGD inh)

Compound activity as filed in PubChem BioAssay.
